Target: SNX29
Experiment: pooled miR-30 sensor sort-seq; sequence = guide strand
Conditions: shRNA
Also: reference of the scale not given here.

Q: Which sensor-assay potency score (higher = more potent) does the source give for TTCATCGTCTTTTATCCGGATG here?
A: -0.658

Q: How did the sensor-assay potency score (higher = more potent) turn out when TTCTTTCGTAGGAGCTTGCGAG was run?
A: -0.569

Q: How did the sensor-assay potency score (higher = more potent) turn out when TAACTTGTGGTGCAAACTCCTG was run?
A: -1.57

Q: TTGAGCACCTCGTTCTCTCTGG was tested. Which sensor-assay potency score (higher = more potent) did it give?
A: -0.561

Q: TTTTATCCGGATGTAGACCTGA was tested. Which sensor-assay potency score (higher = more potent) did it give?
A: 0.194

Q: For TTTCTTTCGTAGGAGCTTGCGA, which sensor-assay potency score (higher = more potent) is on record?
A: -0.585

Q: Which sensor-assay potency score (higher = more potent) does the source give for TTCTTCAGCAATTTCTCCCGGC here?
A: 0.0945

Q: For TTGGACTTTGAGCACCTCGTTC, which sensor-assay potency score (higher = more potent) is on record?
A: -0.779

Q: Which sensor-assay potency score (higher = more potent) does the source give for AACTTCTCCATCAACACTCCAA here?
A: 0.0779

Q: For TTCTGGAGCTGCTTTCTCCGTT, which sensor-assay potency score (higher = more potent) is on record?
A: -0.513

Q: TACTTGTTTTGTAACTTGTGGT was tested. Which sensor-assay potency score (higher = more potent) did it give?
A: 0.289

Target: SNX32
Experiment: as above
Conditions: shRNA

Q: TTAGCTGGTTGACTTCCTGTGT was tested. Which sensor-assay potency score (higher = more potent) did it give?
A: 0.0166

Q: How did the sensor-assay potency score (higher = more potent) turn out when TTGAACAGTGAATTTCACCTTG was run?
A: 0.337

Q: For TTTCGAAAAGAGGAGACCCGGC, which sensor-assay potency score (higher = more potent) is on record?
A: -0.633

Q: For TTCTGTAGCTTTTCCCTCGAAG, which sensor-assay potency score (higher = more potent) is on record?
A: -0.129

Q: With TGAACAGTGAATTTCACCTTGT as the sequence, how does the sensor-assay potency score (higher = more potent) read?
A: 0.317

Q: With AATTTGAGGAAGCTCGTCCTTA as the sequence, how does the sensor-assay potency score (higher = more potent) read?
A: -0.0375

Q: For TAAGGAGCTGTCTCCCTGCAGA, which sensor-assay potency score (higher = more potent) is on record?
A: -1.06

Q: TGCGTCAGAAATCTCCACCTGT was tested. Which sensor-assay potency score (higher = more potent) did it give?
A: 0.185

Q: Which sensor-assay potency score (higher = more potent) does the source give for TTTGAGCTCCAGCTCTGCCAGC here?
A: -1.19

Q: For TACTCCAACAGGAAGGTCCTCT, which sensor-assay potency score (higher = more potent) is on record?
A: 0.509

Q: TTCGTGCATCGCAACTGTCTTC was tested. Which sensor-assay potency score (higher = more potent) did it give?
A: -0.785

Target: SOCS2
Experiment: as above
Conditions: shRNA

Q: TATCCTTGCACATCTGAACATA was tested. Which sensor-assay potency score (higher = more potent) did it give?
A: -1.25

Q: With TAGTAGGTAGTCTGAATGCGAG as the sequence, how does the sensor-assay potency score (higher = more potent) read?
A: -0.794

Q: With TTAACAGTCATACTTCCCCAGT as the sequence, how does the sensor-assay potency score (higher = more potent) read?
A: -1.23

Q: For TAATCTTTTAGTCTTGTTGGTA, which sensor-assay potency score (higher = more potent) is on record?
A: -0.175

Q: How did the sensor-assay potency score (higher = more potent) turn out when TTTTCCGTCTTGGTATTCGATT was run?
A: -1.45

Q: With TTAAGCTTGGATTTGACACATA as the sequence, how does the sensor-assay potency score (higher = more potent) read?
A: -1

Q: With TTTGGCTTCATTAACAGTCATA as the sequence, how does the sensor-assay potency score (higher = more potent) read?
A: -0.491

Q: For TTCTCTTTTACATAGCTGCATT, which sensor-assay potency score (higher = more potent) is on record?
A: -0.899

Q: How did the sensor-assay potency score (higher = more potent) turn out when TATTGTTAGTAGGTAGTCTGAA was run?
A: 0.147

Q: TTAGTAGGTAGTCTGAATGCGA was tested. Which sensor-assay potency score (higher = more potent) did it give?
A: -0.295

Q: How did the sensor-assay potency score (higher = more potent) turn out when TTCGAAGATTAGTTGGTCCAGC was run?
A: 0.103

Q: TTGCACATCTGAACATAGTAGT was tested. Which sensor-assay potency score (higher = more potent) did it give?
A: 0.207

Target: SOHLH2
Experiment: as above
Conditions: shRNA

Q: TATGTTTGCAAATAGTTTCTGT was tested. Which sensor-assay potency score (higher = more potent) did it give?
A: 0.299

Q: For TTTGATATTAGGTCTTTGGGTG, which sensor-assay potency score (higher = more potent) is on record?
A: -0.0455

Q: How did the sensor-assay potency score (higher = more potent) turn out when TTTGAGGGACATGTTGTCCAGT was run?
A: -0.779

Q: How did the sensor-assay potency score (higher = more potent) turn out when TAGATTGTCAAACTGCGCCCAG was run?
A: -0.465

Q: TAAGATGTCTATTTTTGCCTGG was tested. Which sensor-assay potency score (higher = more potent) did it give?
A: 0.389

Q: TTCGCTGTAGGACCTCTGCAGG was tested. Which sensor-assay potency score (higher = more potent) did it give?
A: -0.848
